Screening data: PubChem, several laboratories
Bead autofluor – counter-screen for toxin protease inhibitors: compound fluorescence; 3.1% of 360,000 active; fluorescence intensity (no concentration beside the values); compound autofluorescence counterscreen, microsphere flow cytometry; hits give high values; in the data active = fluorescence intensity above about 16000; inconclusive = no clear call, values can overlap the other calls
BoNT-A LC inh2 – BoNT A light chain protease inhibition. multiplex microsphere protease substrate cleavage, flow cytometry. inhibition, % at 10 µM. 0.17% of 360,000 active. AID 588499
Anthrax LF inh2 – anthrax lethal factor protease inhibition; P15917; multiplex microsphere protease cleavage assay, LF; inhibition, % at 10 µM; 0.12% of 360,000 active; AID 588501
DUSP3 inh – blocks human VHR1 dual specificity phosphatase; P51452; recombinant VHR phosphatase, pNPP absorbance; inhibition, % at 13.3 µM; 0.52% of 290,000 active; in the data active = inhibition above about 50%
MazEF act – increases E. coli MazEF RNase cleavage of RNA; P0AE70; FAM/BHQ RNA-DNA oligo cleavage fluorescence, 5 h; activation, % at 20 µM; 0.32% of 350,000 active; AID 504720; in the data active = activation above about 50%
BoNT F protease – inhibitors of Botulinum neurotoxin F light chain protease; 0.22% of 360,000 active; Multiplex microsphere protease cleavage assay, flow cytometry; AID 588497; inhibition, % at 10 µM; in the data active = inhibition above about 35%, passing the limit was not always enough; inconclusive = no clear call, values can overlap the other calls
Numbers stand for hits; - = inactive; ? = inconclusive; . = not tested or not shown; + = active, no number. A selection: hits, their analogues and other compounds. The true share with any hit is near 4%. Cut-off read from the data, not from the text of the source, unless noted: active = inhibition above about 30%; inconclusive = no clear call, values can overlap the other calls; inactive = below that.

SMILES	Bead autofluor	BoNT-A LC inh2	Anthrax LF inh2	DUSP3 inh	MazEF act	BoNT F protease
CCN(CC)C(=O)c1ccc(N2C(=O)C3CC=C(Cl)CC3C2=O)cc1 (centres undefined)	-	-	-	-	-	-
CC(C)(C)NC(=O)c1c(F)c(F)c(F)c(F)c1F	-	-	-	-	-	-
COc1ccc(OC)c(N(CC(=O)NC2CC3CCC2C3)S(=O)(=O)c2ccccc2)c1 (centres undefined)	-	-	-	59	-	-
COc1ccc(C(=O)Nc2nc3c(s2)CCCC3)cc1S(=O)(=O)N1CCCc2ccccc21	-	-	-	-	-	-
O=c1[nH]c2ccc(Br)cc2o1	-	-	-	.	-	-
Cc1cccc(NC(=O)CNC(=O)CCNC(=O)c2ccc(C(C)(C)C)cc2)c1C	.	.	.	.	-	.
O=C(CCn1ccc2cc(S(=O)(=O)N3CCCC3)ccc21)NCc1ccccc1F	-	-	-	-	-	-
Cc1cc(C)cc(N2C(=O)NC(=O)/C(=C\c3cc(C)n(C)c3C)C2=O)c1	-	-	-	-	92	-
COCc1cc(=O)[nH]c(Nc2nc(C)c3cc(OC)ccc3n2)n1	.	.	.	-	.	.
COc1cccc(-c2ccnc3[nH]n(-c4ccccc4)c(=O)c23)c1	-	-	-	51	-	-
O=C(Nc1ccc2c(c1)OCO2)Nc1ccccn1	-	-	-	-	-	-
CC(C)C(OC(=O)c1cc2c(s1)CCCCC2)C(=O)NC(N)=O (centres undefined)	-	-	-	-	-	-
COc1ccc(S(=O)(=O)Nc2ccc(NC(C)=O)cc2)cc1Cl	-	-	-	-	-	-
Cc1ccc(S(=O)(=O)NC(=O)Nc2ccccc2)cc1	-	-	-	-	-	-
S=c1[nH]c2ncccc2o1	22317	-	-	-	-	-
CC/C(=N\NC(N)=O)c1c(O)[nH]c(=O)[nH]c1=O	?	-	-	-	-	?
CCCCNC(=S)N1CCN(c2ccccc2Cl)CC1	-	-	-	-	-	-
CC1(C(=O)NC2CCCCC2)CCC(=O)N1Cc1ccc2c(c1)OCO2 (centres undefined)	-	-	-	-	-	-
CC(=O)N1CCc2c(sc(NC(=O)Cc3ccc(C)cc3C)c2C#N)C1	-	-	-	58	-	-
O=C1OC(N2CCN(Cc3ccccc3)CC2)c2ccccc21 (centres undefined)	?	-	-	.	-	-
COc1ccc(C(=O)N/N=C/C(Br)=C/c2ccccc2)cc1	-	-	-	-	-	-
Clc1ccc(-c2nnc3sc(-c4ccc(Br)o4)nn23)c(Cl)c1	-	-	-	-	-	-
CCC(CO)[n+]1c(C)cc(/C=C2\Sc3ccccc3N2Cc2ccccc2)cc1C (centres undefined)	-	40	36	-	-	-
COc1cc(NC(=S)NC2CC2)c(OC)cc1Cl	-	-	-	-	-	-
O=C(Nc1ccc(CN2CCOCC2)cc1)c1ccc(Cl)cc1	-	-	-	-	-	-
SMILES	Bead autofluor	BoNT-A LC inh2	Anthrax LF inh2	DUSP3 inh	MazEF act	BoNT F protease
CCOc1ccc(C(=O)N2CCCC2)cc1OC	21510	-	-	-	-	-
COCCOC(=O)C1=C(C)N=C2SCCC(=O)N2C1c1cccc(Br)c1 (centres undefined)	17065	-	-	-	-	-
CCOC(=O)c1sc(NC(=O)C2C3C=CC(C3)C2C(=O)O)nc1C (centres undefined)	23393	-	-	-	-	-
O=C1NCCN1C(=O)N(c1ccccc1)c1ccccc1	22362	-	-	-	-	-
Cc1ccccc1N1CC2=C(C1=O)C(c1ccccc1)NC(=O)N2C (centres undefined)	-	-	-	-	-	-
COc1ccc(S(=O)(=O)N2CCCCCC2)cc1	22702	-	-	-	-	-
COc1ccc(S(=O)(=O)Cc2ccc(C(=O)N3CCC4(CC3)OCCO4)o2)cc1	19527	-	-	-	-	-
COc1ccc(C(C(=O)NC2CCCCC2)N(C(=O)c2sc(C)nc2C)c2ccccc2C)cc1 (centres undefined)	-	-	-	-	-	-
O=C1NC2C(=CC(O)C(O)C2O)c2cc3c(cc21)OCO3 (centres undefined)	-	-	-	.	-	-
Cc1noc(C)c1C(=O)Nc1ccc(Cl)cc1C(F)(F)F	23519	-	-	-	-	-
Cc1cccc(C2=NN(c3ccc(Br)cc3)[C@@H](C(=O)N3CCOC3=O)[C@@H]2c2ccc(Cl)cc2)c1	-	-	-	.	129	-
Clc1cccc(Cl)c1C[n+]1cccc2ccccc21	-	-	-	.	-	?
Nc1cc(N2CCCCC2)c(Cl)cc1[N+](=O)[O-]	21335	?	-	-	-	-
CCCCOc1ccccc1C1C(C(=O)OC)=C(C)N(C)C(C)=C1C(=O)OC	22647	-	-	-	-	-
O=C(Nc1ccccc1)Nc1ccc2c(c1)CCC2	-	-	-	-	-	-
O=C(c1ccccc1)c1cc2ccc(O)cc2oc1=O	20651	-	-	-	-	-
CCOC(=O)C1=C(N)OC2=C(C(=O)CC(C)(C)C2)C1c1ccccc1OCC#N (centres undefined)	20405	-	-	-	-	-
CCc1ccc(NC(=O)C(CC)Sc2nc3cc4c(cc3c(=O)n2Cc2ccco2)OCO4)cc1 (centres undefined)	20624	?	-	-	-	-
COc1ccc(C(=O)OCC(=O)Nc2ccc(F)c(F)c2)cc1OC	-	-	-	-	-	-
CCOC(=O)NC(=O)c1cn(N(C)c2ncc(C(F)(F)F)cc2Cl)c(=O)[nH]c1=O	21416	-	-	-	-	-
Clc1ccc(-c2nnc3sc(-c4ccc(Br)o4)nn23)cc1	-	-	-	-	+	-
Cc1cccc(N2C(=O)NC(=O)/C(=C/c3cc4c(cc3[N+](=O)[O-])OCO4)C2=O)c1	-	-	-	-	537	-
Cc1nonc1OCC(C)(COc1nonc1C)NC(=O)c1ccccc1	21066	-	-	-	-	-
O=c1cc(CN2CCC(Cc3ccccc3)CC2)nc2sccn12	-	-	-	-	-	-
CN(C(=O)COC(=O)c1nc(-c2ccccc2)n(-c2ccccc2)n1)C1CCS(=O)(=O)C1 (centres undefined)	-	-	-	-	-	-
COc1ccc(-n2nc(C(=O)NCC(=O)Nc3ccccn3)c3ccccc3c2=O)cc1	-	-	-	-	-	-
